According to PubChem BioAssay (Tox21):
Results filed as inconclusive are left out. Calls of active or inactive are those of the source. Unless noted, calls follow the shape of the dose curve; as a rule, active = well fitted curve in the direction sought with a large enough effect in the repeat runs; inconclusive = weak or mixed curves; inactive = no such curve, though single readings can be large; an effect the other way counts as inactive or inconclusive.

Legend:
[1] = qHTS assay to identify small molecule antagonists of the TGF-beta/Smad signaling pathway - cell viability counter screen (AID 1346824); also: nearly all actives have a fitted effect of over 50% in size
How it was run: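 SBE-bla HEK 293T cells, incubated overnight, then compound plus 0.25 ng/mL TGF-beta1 (stock added) for 5 hr at 37 C. Viability was read in the same wells by CellTiter-Glo luminescence after 30 min at room temperature.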

[2] = qHTS assay to identify small molecule agonists of the TGF-beta/Smad signaling pathway (AID 1346859; active = well fitted activation curve with a large enough effect in the signal ratio in the repeat runs, not every such curve was filed as active; the % refers to the signal ratio; also: series mostly up to about 77 µM)
How it was run: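 Dual-wavelength fluorescence (460/530 nm emission) quantified beta-lactamase expression under the Smad binding element in HEK 293T cells following 5 hr compound treatment at 37 C.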

[3] = target: Thyrotropin-releasing hormone receptor (Homo sapiens) (UniProt P34981); assay: qHTS assay to identify small molecule antagonists of the thyrotropin-releasing hormone receptor (TRHR) signaling pathway (AID 1346877; active = well fitted inhibition curve with a large enough effect in the repeat runs, not every such curve was filed as active; also: series mostly up to about 51 µM)
Thyrotropin-releasing hormone receptor (Homo sapiens), sequence (P34981 whole entry, looked up): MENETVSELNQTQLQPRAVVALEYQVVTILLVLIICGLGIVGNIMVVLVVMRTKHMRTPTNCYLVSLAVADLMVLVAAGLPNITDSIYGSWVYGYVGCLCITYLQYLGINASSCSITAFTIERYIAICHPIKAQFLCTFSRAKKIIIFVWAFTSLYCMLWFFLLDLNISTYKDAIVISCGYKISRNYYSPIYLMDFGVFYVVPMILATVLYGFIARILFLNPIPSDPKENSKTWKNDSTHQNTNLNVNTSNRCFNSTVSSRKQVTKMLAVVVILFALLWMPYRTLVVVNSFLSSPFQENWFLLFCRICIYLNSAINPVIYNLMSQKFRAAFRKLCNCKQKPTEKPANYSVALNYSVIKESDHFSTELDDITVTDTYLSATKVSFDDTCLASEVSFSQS
How it was run: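 In this cell-based calcium flux format, HEK293 cells expressing TRHR received test compound for 5 min before the agonist TRH (1 nM final). Dye loading lasted 2 h at 37 °C.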

[4] = target: Thyrotropin-releasing hormone receptor (Homo sapiens) (UniProt P34981); assay: qHTS assay to identify small molecule agonists of the thyrotropin-releasing hormone receptor (TRHR) signaling pathway (AID 1346891; calls by dose curve; also: series mostly up to about 58 µM)
How it was run: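 Kinetic fluorescence (3 min, 1 s intervals) reported intracellular calcium after compound transfer onto TRHR-Hek293 cells pre-loaded with dye for 2 h at 37 °C.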

[5] = Human pregnane X receptor (PXR) small molecule agonists, qHTS cell viability counter screen (AID 1346977); also: nearly all actives have a fitted effect of over 50% in size
How it was run: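 HepG2 cells stably carrying the PXR-Luc reporter are cultured with 5% charcoal-stripped FBS and treated with compounds for 24hr. CellTiter-Fluor is added at 23hr and fluorescence is read after 1hr.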

[6] = Caspase-3/7 induction in HepG2 cells by small molecules, qHTS assay (AID 1346978); also: nearly all actives have a fitted effect of over 15% in size
How it was run: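 Wild-type HepG2 cells, 2,000/well, settled 5 hr at 37 C and 5% CO2, then compound-treated for 17 hr; caspase-3/7 activity read by luminescent Caspase-Glo 3/7 after 30 min at room temperature.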

[7] = Caspase-3/7 induction in CHO-K1 cells by small molecules, qHTS assay (AID 1346980); also: nearly all actives have a fitted effect of over 15% in size
How it was run: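 Wild-type CHO-K1 cells exposed to compounds for 17hr at 37 C, 5% CO2. Caspase-3/7 activity then measured by Caspase-Glo 3/7 luminescence after 30min at room temperature.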

[8] = Caspase-3/7 induction in HepG2 cells by small molecules, qHTS cell viability counter screen (AID 1346981); also: series mostly up to about 92 µM; nearly all actives have a fitted effect of over 30% in size
How it was run: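 Counter screen for cytotoxicity: HepG2 exposed 16 hr to compounds, then CellTiter-Fluor viability signal (fluorescence, 1 hr reagent incubation).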

[9] = qHTS assay to identify small molecule agonists of the TGF-beta/Smad signaling pathway - cell viability counter screen (AID 1346829); also: top concentration of the series differs between compounds; nearly all actives have a fitted effect of over 45% in size
How it was run: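 Cytotoxicity counter screen: CellTiter-Glo luminescence (30 min, room temperature) measured in the SBE-bla HEK 293T reporter wells after 5 hr compound treatment at 37 C and the 2 hr substrate step.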

[10] = Caspase-3/7 induction in CHO-K1 cells by small molecules, qHTS cell viability counter screen (AID 1346979); also: nearly all actives have a fitted effect of over 35% in size
How it was run: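 Seeding: 1,500 CHO-K1 cells/well. Rest: 5hr, 37C. Treatment: compounds in DMSO, 16hr. Read: CellTiter-Fluor, 1hr, fluorescence.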
% is scaled to controls: 0 for no effect and ±100 for the full control effect.

CCNC(=O)NCCCOc1cccc(CN2CCCCC2)c1
inactive: outcome [1] | outcome [2] | outcome [3] | outcome [4] | Potency [5] | outcome [6] | outcome [7] | Potency [8]

Cc1cc(C)cc([N+](=O)[O-])c1
inactive: outcome [1] | outcome [2] | Potency [5] | outcome [6] | outcome [7] | Potency [8]

CC(C)COC(=O)CCCCC(=O)OCC(C)C
inactive: outcome [9] | outcome [2] | outcome [3] | outcome [4] | Potency [5] | outcome [6] | Potency [10] | outcome [7] | Potency [8]

C[CH2][Ge]([Cl])([CH2]C)[CH2]C
inactive: outcome [1] | outcome [2] | outcome [3] | outcome [4] | outcome [6] | Potency [10] | outcome [7] | Potency [8]

CCCCOC(=O)[C@@H](C)Oc1ccc(Oc2ccc(C(F)(F)F)cn2)cc1
inactive: outcome [1] | outcome [2] | Potency [5] | outcome [6] | Potency [10] | outcome [7] | Potency [8]

CC(=O)OCCCc1ccccc1
inactive: outcome [1] | outcome [2] | Potency [5] | outcome [6] | Potency [10] | Potency [8]

CCCCOC(=O)C(C)OC(=O)CCC (configuration not stated)
inactive: outcome [9] | outcome [2] | Potency [5] | outcome [6] | Potency [10] | outcome [7] | Potency [8]

Cn1c(=O)c2c(ncn2CC2OCCO2)n(C)c1=O
inactive: outcome [9] | outcome [2] | outcome [3] | outcome [4] | Potency [5] | Potency [10] | outcome [7] | Potency [8]

Nc1cc(S(=O)(=O)O)ccc1S(=O)(=O)O
inactive: outcome [2] | outcome [3] | outcome [4] | Potency [5] | outcome [6] | outcome [7] | Potency [8]

Cc1nc2ccccc2c(=O)o1
inactive: outcome [2] | Potency [5] | Potency [10] | outcome [7] | Potency [8]

Cc1nc2n(c(=O)c1CCN1CCC(C(=O)c3ccc(F)cc3)CC1)CCS2
inactive: outcome [9] | outcome [2] | outcome [3] | outcome [4] | outcome [6] | Potency [10] | outcome [7] | Potency [8]

N#CCCOCCOCCC#N
inactive: outcome [2] | outcome [3] | outcome [4] | Potency [5] | outcome [6] | Potency [10] | Potency [8]

Cc1ccccc1C(=O)N1CC/C(=N\OS(=O)(=O)O)c2ccc(Cl)cc21
inactive: outcome [2] | outcome [3] | outcome [4] | Potency [5] | outcome [6] | Potency [10] | outcome [7] | Potency [8]

NS(=O)(=O)c1ccccc1OC(F)(F)F
inactive: outcome [9] | outcome [2] | outcome [3] | outcome [4] | Potency [5] | outcome [6] | outcome [7] | Potency [8]

CC(C)COC(=O)/C=C/c1ccccc1
inactive: outcome [9] | outcome [2] | Potency [5] | outcome [6] | Potency [10] | outcome [7] | Potency [8]

C[C@H](CCC(=O)O)[C@H]1CC[C@H]2[C@@H]3[C@H](O)C[C@@H]4C[C@H](O)CC[C@]4(C)[C@H]3C[C@H](O)[C@]12C
inactive: outcome [9] | outcome [2] | outcome [6] | Potency [10] | outcome [7] | Potency [8]

CC(C)COC(=O)CC(C(=O)OCC(C)C)S(=O)(=O)O (configuration not stated)
inactive: outcome [9] | outcome [2] | Potency [5] | outcome [6] | Potency [10] | outcome [7] | Potency [8]

CC(=O)OCC(=O)[C@@]1(O)[C@H](OC(C)=O)C[C@H]2[C@@H]3CCC4=CC(=O)C=C[C@]4(C)[C@@]3(F)[C@@H](O)C[C@@]21C
inactive: outcome [9] | outcome [2] | outcome [3] | outcome [4] | outcome [6] | Potency [10] | Potency [8]

CC(=O)c1ccc2c(c1)CCCC2
inactive: outcome [9] | outcome [2] | Potency [5] | outcome [6] | Potency [8]

Nc1ccc(/C=C/c2ccc(N)cc2S(=O)(=O)O)c(S(=O)(=O)O)c1
inactive: activity change, negative = cytotoxicity [9] 12.6% [at 0.29 µM] | activation [2] 1.21% [at 0.29 µM] | activity, negative = inhibition [3] -5.44% [at 0.194 µM] | activation [4] 0.0703% [at 0.218 µM] | activity change, negative = cytotoxicity [5] 11% [at 0.349 µM] | caspase activation [6] 0.454% [at 0.349 µM] | activity change, negative = cytotoxicity [8] 1.29% [at 0.349 µM]

CC(C)CCC(=O)CCC(C)C
inactive: outcome [9] | outcome [2] | outcome [3] | outcome [4] | Potency [5] | outcome [6] | Potency [10] | Potency [8]

CCCCCC(=O)OCC
inactive: outcome [9] | outcome [2] | outcome [3] | outcome [4] | Potency [5] | outcome [6] | Potency [10] | outcome [7] | Potency [8]

C=C[C@@H](C)CCC=C(C)C
inactive: outcome [9] | outcome [2] | outcome [3] | outcome [4] | outcome [6] | Potency [10] | outcome [7] | Potency [8]

CC(C)c1ccccc1O
inactive: outcome [9] | outcome [2] | outcome [6] | Potency [10] | outcome [7] | Potency [8]

BrC/C=C/CBr
inactive: activity change, negative = cytotoxicity [9] 11.2% [at 15.8 µM] | activation [2] 1.06% [at 15.8 µM] | activity, negative = inhibition [3] 0.461% [at 10.5 µM] | activation [4] 0.238% [at 11.8 µM] | activity change, negative = cytotoxicity [5] 5.06% [at 19 µM] | activity change, negative = cytotoxicity [10] 8.86% [at 19 µM] | caspase-3/7 activation [7] 0.312% [at 19 µM] | activity change, negative = cytotoxicity [8] -3.88% [at 19 µM]

O=C1OC(=O)c2ccccc21
inactive: outcome [2] | outcome [3] | outcome [4] | Potency [5] | outcome [6] | Potency [10] | Potency [8]
